Results filed as inconclusive are left out. The source made the active and inactive calls. Unless noted, calls come from the whole dose curve; as a rule, active = well fitted curve in the direction sought with a large enough effect; inconclusive = small, poorly fitted or top-dose-only effect, or another doubt; inactive = no such curve, though single readings can be large; an effect the other way counts as inactive or inconclusive.
Key:
[1] = biological target: Rap guanine nucleotide exchange factor 3 (Homo sapiens) (UniProt O95398); assay: Confirmatory qHTS for antagonist of cAMP-regulated guanine nucleotide exchange factor 3 (EPAC1) (AID 1645880); conditions: EPAC1 Rap1B-BODIPY-GDP exchange, fluorescence; activity, negative = inhibition: at 115 µM (top of the series); note: nearly all actives have a fitted effect of over 55% in size; note: potency is the fitted concentration of half-maximal effect;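 for activity, negative = inhibition: plate controls were DMSO only for no effect and full effect of the ATA control for full effect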
Method in brief: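 Released BODIPY-GDP fluoresces less than Rap1-bound BODIPY-GDP; the signal is followed at 480/540 nm at 5-min intervals over 30 min, after 5 min at room temperature. Reactions contain 100 nM EPAC1, 250 nM RAP1B-BODIPY-GDP and 50 uM GDP; results are normalized to ATA and DMSO.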

[2] = biological target: Rap guanine nucleotide exchange factor 3 (Homo sapiens) (UniProt O95398); assay: Confirmatory qHTS for agonist of cAMP-regulated guanine nucleotide exchange factor 3 (EPAC1) (AID 1645881); note: nearly all actives have a fitted effect of over 75% in size; note: potency is the fitted concentration of half-maximal effect;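 for activation: EPAC1 catalysed release of BODIPY-GDP from Rap1B seen as fluorescence loss; 100% = effect of cAMP agonist control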
[3] = biological target: Rap guanine nucleotide exchange factor 3 (Homo sapiens) (UniProt O95398); assay: Counterscreen qHTS for antagonist of cAMP-regulated guanine nucleotide exchange factor 3 (EPAC1) (AID 1645888); note: % of control where 0% means no effect
Method in brief: (§1)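 Measured: fluorescence of BODIPY-GDP bound to Rap1B, which falls as exchange proceeds. Conditions include 50 uM competing GDP, 5 and 30 min reads, and a later cAMP challenge for antagonist detection.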

[4] = biological target: Rap guanine nucleotide exchange factor 3 (Homo sapiens) (UniProt O95398); assay: Counterscreen qHTS for agonist of cAMP-regulated guanine nucleotide exchange factor 3 (EPAC1) (AID 1645889); note: nearly all actives have a fitted effect of over 40% in size; note: potency is the fitted concentration of half-maximal effect; for activation: % of control where 0% means no effect
Method in brief: as §1

[5] = biological target: Rap guanine nucleotide exchange factor 4 (Homo sapiens) (UniProt Q8WZA2); assay: Confirmatory qHTS for agonist of cAMP-regulated guanine nucleotide exchange factor 4 (EPAC2) (AID 1645884);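 note: nucleotide exchange releases bodipy-GDP from Rap1 and this lowers its fluorescence; nearly all actives have a fitted effect of over 65% in size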; note: potency is the fitted concentration of half-maximal effect; for activation: % is set by controls: 0 for no effect and ±100 for the full control effect
[6] = biological target: Rap guanine nucleotide exchange factor 4 (Homo sapiens) (UniProt Q8WZA2); assay: Confirmatory qHTS for antagonist of cAMP-regulated guanine nucleotide exchange factor 4 (EPAC2) (AID 1645885); note: % is set by controls: 0 for no effect and ±100 for the full control effect; nearly all actives have a fitted effect of over 25% in size
[7] = biological target: Cytochrome P450 1A2 (Homo sapiens) (UniProt P05177); assay: p450-cyp1a2 (AID 410; calls by dose curve; note: potency is the fitted concentration of half-maximal effect)
Method in brief: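 Luminescent demethylation readout: Luciferin-ME (100uM, equal to Km) turned over by 20nM CYP1A2 for 60 min at room temperature after NADPH regeneration addition, following 10 min compound preincubation. Normalization used 57 uM furafylline as full inhibition.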

[8] = biological target: Glucocorticoid receptor (Homo sapiens) (UniProt P04150); assay: GR-GFP Redistribution (AID 450;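 active = compounds whose dose series gives a full or clear partial fitted curve of increased nuclear translocation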; note: potency is the fitted concentration of half-maximal effect); conditions: U2OS GR-GFP nuclear translocation, laser cytometry, 2 h
[9] = biological target: Glucocorticoid receptor (Homo sapiens) (UniProt P04150); assay: GR-EFC Redistribution (AID 451; calls by dose curve; note: potency is the fitted concentration of half-maximal effect); conditions: CHO-K1 GR-EFC translocation, beta-gal luminescence, 2 h
Method in brief: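 CHO-K1 cells stably expressing nuclear-localized β-gal enzyme acceptor and GR fused C-terminally to the enzyme donor fragment; ligand-driven nuclear translocation restores β-gal by complementation. Compounds titrated up to 46 uM final, 2 h at 37 °C; luminescence read.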

[10] = biological target: Mitogen-activated protein kinase 10 (Mus musculus) (UniProt Q61831); assay: JNK3 AlphaScreen Assay (AID 530; active = well fitted curve in either direction with a large enough effect, not every such curve was filed as active;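 note: kinase came from lysate of stimulated human HepG2 cells; potency is the fitted concentration of half-maximal effect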)
Method in brief: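 Phosphorylation of biotinylated GST-cJun(1-79) at Ser73 is measured by AlphaScreen proximity luminescence. Enzyme is JNK3 in HepG2 lysates activated with interleukin-1beta and tumor necrosis factor alpha; ATP is 10 uM final.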

[11] = biological target: Cytochrome P450 2C9 (Homo sapiens) (UniProt P11712); assay: qHTS Assay for Inhibitors and Substrates of Cytochrome P450 2C9 (AID 883); note: potency is the fitted concentration of half-maximal effect; nearly all actives have a fitted effect of over 60% in size
Method in brief: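 CYP2C9 deoxyluciferin hydroxylation, 37C, 60 min with NADPH regeneration; 10nM enzyme, 100uM Luciferin-H (KM). Glo detection reagent stopped reaction; luminescence normalized to sulphaphenazole (57uM) full inhibition.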

[12] = biological target: Cytochrome P450 3A4 (Homo sapiens) (UniProt P08684); assay: qHTS Assay for Inhibitors and Substrates of Cytochrome P450 3A4 (AID 884); note: potency is the fitted concentration of half-maximal effect; nearly all actives have a fitted effect of over 50% in size
Method in brief: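 Luminescent readout of luciferin produced by CYP3A4 (20 nM) dealkylation of Luciferin-PPXE, 25 uM (its KM). NADPH-driven reaction ran 60 min at RT after 10 min compound preincubation; data scaled to 57 uM ketoconazole as 100% inhibition.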

[13] = biological target: Cytochrome P450 3A4 (Homo sapiens) (UniProt P08684); assay: qHTS Assay for Activators of Cytochrome P450 3A4 (AID 885); note: nearly all actives have a fitted effect of over 65% in size
Method in brief: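 Using 20nM recombinant human CYP3A4 in potassium phosphate (200mM), substrate Luciferin-PPXE at 25uM, luminescent luciferin detection followed a 60-min RT NADPH reaction; data scaled to 57 uM ketoconazole.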

[14] = biological target: Cytochrome P450 2D6 (Homo sapiens) (UniProt P10635); assay: qHTS Assay for Inhibitors and Substrates of Cytochrome P450 2D6 (AID 891); note: potency is the fitted concentration of half-maximal effect; nearly all actives have a fitted effect of over 60% in size
Method in brief: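 Luminescent read-out of luciferin formed by 5 nM human CYP2D6 demethylating 30 uM Luciferin-ME EGE (Km level) over 60 min at room temperature after NADPH regeneration addition. Data normalized to full inhibition by 1.43 uM quinidine.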

[15] = biological target: Cytochrome P450 2C19 (Homo sapiens) (UniProt P33261); assay: qHTS Assay for Inhibitors and Substrates of Cytochrome P450 2C19 (AID 899); note: potency is the fitted concentration of half-maximal effect; nearly all actives have a fitted effect of over 60% in size
Method in brief: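 In 50mM KPO4, the reaction held 5nM enzyme and KM-level (10uM) Luciferin-H EGE; it ran 60 min at 37C after NADPH regeneration and a 10 min compound preincubation. Luminescence values were scaled to 57uM ketoconazole as complete inhibition.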

[16] = biological target: DNA dC->dU-editing enzyme APOBEC-3G (Homo sapiens) (UniProt Q9HC16); assay: qHTS for inhibitors of Vif-A3G interactions: Validation (AID 588379); note: 0% is about no effect
Method in brief: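 Yellow fluorescence (Ex 488, Em 500-530) of Vif-coexpressing HeLa A3G-eYFP cells, scanned by Acumen cytometer, reports blocked A3G degradation. Cells plated at 700/well overnight at 37 deg C before compound addition, then a further overnight compound incubation at 37 deg C.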

[17] = qHTS for Inhibitors of the vitamin D receptor (VDR): Hit Validation using a Texas Red Assay (AID 602201); note: % is set by controls: 0 for no effect and ±100 for the full control effect
Method in brief: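 Fluorescence polarization (Ex 595/Em 615 nm) of Texas Red (7 nM) with 1.5 uM VDR-LBD and LG19078 (final concentrations). Compounds were incubated for 2 hours at room temperature.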

Chain of Rap guanine nucleotide exchange factor 3 (Homo sapiens) (O95398 whole entry, looked up): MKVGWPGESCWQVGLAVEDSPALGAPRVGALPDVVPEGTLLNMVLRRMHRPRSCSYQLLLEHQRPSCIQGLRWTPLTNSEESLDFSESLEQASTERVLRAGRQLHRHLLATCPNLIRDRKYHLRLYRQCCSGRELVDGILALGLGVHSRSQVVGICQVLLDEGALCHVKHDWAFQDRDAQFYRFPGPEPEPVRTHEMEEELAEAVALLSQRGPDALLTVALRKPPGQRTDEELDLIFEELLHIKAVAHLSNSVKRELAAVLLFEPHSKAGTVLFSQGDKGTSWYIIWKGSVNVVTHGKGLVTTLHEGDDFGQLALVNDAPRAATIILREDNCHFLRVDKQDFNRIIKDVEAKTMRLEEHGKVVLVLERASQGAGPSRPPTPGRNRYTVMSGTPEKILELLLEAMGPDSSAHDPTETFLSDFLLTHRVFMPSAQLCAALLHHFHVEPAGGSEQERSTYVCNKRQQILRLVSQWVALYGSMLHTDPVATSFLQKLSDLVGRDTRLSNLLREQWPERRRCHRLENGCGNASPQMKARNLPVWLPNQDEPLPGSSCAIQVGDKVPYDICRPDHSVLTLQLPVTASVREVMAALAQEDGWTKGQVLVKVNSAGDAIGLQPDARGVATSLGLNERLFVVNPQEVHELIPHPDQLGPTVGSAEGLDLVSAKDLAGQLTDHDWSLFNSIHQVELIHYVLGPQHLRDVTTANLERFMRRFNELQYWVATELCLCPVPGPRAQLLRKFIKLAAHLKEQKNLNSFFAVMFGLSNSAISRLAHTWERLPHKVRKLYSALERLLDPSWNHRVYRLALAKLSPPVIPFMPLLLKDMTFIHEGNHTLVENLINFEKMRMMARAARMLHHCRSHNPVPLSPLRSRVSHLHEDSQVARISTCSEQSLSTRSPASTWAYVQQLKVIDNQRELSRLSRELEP
Chain of Rap guanine nucleotide exchange factor 4 (Homo sapiens) (Q8WZA2 whole entry, looked up): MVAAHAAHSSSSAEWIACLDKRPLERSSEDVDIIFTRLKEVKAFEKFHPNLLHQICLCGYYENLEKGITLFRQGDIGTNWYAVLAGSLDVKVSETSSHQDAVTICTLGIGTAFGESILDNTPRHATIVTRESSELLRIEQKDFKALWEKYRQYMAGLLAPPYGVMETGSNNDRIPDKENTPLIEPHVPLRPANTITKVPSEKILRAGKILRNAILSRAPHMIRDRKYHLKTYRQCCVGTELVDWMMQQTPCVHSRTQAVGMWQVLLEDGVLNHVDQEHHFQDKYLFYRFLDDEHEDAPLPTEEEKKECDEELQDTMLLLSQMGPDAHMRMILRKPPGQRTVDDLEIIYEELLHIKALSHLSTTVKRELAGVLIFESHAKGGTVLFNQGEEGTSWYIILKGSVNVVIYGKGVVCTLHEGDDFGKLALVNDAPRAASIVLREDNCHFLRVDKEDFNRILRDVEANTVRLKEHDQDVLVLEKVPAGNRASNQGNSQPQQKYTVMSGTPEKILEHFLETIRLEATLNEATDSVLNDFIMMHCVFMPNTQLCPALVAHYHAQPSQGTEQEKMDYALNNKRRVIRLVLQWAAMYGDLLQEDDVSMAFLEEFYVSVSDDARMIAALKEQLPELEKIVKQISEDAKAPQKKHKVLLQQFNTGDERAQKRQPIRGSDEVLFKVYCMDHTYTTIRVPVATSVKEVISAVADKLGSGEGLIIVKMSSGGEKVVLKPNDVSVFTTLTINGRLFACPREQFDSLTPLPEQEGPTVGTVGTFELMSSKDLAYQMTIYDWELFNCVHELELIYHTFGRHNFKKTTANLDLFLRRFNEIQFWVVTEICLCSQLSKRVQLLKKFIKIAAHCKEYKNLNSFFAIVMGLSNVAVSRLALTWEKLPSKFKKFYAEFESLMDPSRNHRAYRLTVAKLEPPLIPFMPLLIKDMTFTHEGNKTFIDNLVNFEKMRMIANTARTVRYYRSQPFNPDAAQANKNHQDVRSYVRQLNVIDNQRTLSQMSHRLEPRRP
Chain of Cytochrome P450 3A4 (Homo sapiens) (P08684 whole entry, looked up): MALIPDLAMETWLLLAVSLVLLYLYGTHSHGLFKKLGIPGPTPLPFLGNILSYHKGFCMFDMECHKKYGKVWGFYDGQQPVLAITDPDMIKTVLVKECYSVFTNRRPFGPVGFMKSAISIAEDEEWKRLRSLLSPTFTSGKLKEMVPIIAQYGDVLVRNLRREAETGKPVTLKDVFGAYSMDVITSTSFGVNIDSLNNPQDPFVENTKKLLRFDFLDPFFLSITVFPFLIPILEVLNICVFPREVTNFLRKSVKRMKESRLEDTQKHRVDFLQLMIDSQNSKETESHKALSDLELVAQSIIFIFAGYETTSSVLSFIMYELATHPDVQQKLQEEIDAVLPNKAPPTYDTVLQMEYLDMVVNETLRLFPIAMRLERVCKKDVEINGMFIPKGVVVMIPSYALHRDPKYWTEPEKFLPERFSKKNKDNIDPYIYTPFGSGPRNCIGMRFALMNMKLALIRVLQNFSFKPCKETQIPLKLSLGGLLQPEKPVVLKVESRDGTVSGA
Chain of Glucocorticoid receptor (Homo sapiens) (P04150 whole entry, looked up, the tested form may be a part): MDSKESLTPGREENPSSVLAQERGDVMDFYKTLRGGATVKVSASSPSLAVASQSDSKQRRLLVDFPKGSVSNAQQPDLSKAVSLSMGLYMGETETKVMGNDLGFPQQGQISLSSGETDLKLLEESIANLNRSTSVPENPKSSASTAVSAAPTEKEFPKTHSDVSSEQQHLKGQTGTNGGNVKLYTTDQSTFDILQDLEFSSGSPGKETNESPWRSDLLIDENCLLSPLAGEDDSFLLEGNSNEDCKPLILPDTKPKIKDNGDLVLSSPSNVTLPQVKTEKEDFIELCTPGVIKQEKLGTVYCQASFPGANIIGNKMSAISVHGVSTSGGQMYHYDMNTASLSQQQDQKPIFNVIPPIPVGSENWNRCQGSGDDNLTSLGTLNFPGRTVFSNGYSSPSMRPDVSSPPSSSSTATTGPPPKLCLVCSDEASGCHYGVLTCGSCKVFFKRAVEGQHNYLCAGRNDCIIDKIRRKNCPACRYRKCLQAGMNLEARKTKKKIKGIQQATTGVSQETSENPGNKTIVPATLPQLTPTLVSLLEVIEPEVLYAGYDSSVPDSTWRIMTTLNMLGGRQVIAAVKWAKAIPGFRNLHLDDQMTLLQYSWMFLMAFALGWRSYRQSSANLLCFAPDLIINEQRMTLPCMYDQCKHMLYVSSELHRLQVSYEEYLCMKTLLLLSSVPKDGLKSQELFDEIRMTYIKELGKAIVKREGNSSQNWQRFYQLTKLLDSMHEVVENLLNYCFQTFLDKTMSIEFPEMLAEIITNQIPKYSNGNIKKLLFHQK
Chain of DNA dC->dU-editing enzyme APOBEC-3G (Homo sapiens) (Q9HC16 whole entry, looked up): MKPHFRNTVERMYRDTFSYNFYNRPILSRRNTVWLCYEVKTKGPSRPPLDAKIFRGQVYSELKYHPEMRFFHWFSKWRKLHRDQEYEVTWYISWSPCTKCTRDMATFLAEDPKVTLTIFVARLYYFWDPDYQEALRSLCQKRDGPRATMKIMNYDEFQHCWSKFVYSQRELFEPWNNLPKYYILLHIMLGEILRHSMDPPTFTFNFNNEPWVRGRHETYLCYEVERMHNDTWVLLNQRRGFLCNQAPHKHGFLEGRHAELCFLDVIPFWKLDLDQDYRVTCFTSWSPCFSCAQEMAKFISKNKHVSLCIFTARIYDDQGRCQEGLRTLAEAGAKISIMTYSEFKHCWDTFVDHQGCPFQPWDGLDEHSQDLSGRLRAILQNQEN
Chain of Cytochrome P450 1A2 (Homo sapiens) (P05177 whole entry, looked up): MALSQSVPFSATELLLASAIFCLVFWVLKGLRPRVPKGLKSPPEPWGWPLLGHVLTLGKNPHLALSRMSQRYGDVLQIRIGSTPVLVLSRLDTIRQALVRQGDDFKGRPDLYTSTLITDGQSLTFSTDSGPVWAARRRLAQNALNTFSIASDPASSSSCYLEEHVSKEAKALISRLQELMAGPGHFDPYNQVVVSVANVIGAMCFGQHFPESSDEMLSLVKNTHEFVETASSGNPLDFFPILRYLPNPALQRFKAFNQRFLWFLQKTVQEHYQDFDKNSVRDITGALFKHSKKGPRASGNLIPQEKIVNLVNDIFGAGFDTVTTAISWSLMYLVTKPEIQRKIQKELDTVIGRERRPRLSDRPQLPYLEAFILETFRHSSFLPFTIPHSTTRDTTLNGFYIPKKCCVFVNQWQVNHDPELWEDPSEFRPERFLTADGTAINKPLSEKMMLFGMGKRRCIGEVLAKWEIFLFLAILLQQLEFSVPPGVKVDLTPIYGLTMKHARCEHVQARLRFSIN
Chain of Cytochrome P450 2D6 (Homo sapiens) (P10635 whole entry, looked up): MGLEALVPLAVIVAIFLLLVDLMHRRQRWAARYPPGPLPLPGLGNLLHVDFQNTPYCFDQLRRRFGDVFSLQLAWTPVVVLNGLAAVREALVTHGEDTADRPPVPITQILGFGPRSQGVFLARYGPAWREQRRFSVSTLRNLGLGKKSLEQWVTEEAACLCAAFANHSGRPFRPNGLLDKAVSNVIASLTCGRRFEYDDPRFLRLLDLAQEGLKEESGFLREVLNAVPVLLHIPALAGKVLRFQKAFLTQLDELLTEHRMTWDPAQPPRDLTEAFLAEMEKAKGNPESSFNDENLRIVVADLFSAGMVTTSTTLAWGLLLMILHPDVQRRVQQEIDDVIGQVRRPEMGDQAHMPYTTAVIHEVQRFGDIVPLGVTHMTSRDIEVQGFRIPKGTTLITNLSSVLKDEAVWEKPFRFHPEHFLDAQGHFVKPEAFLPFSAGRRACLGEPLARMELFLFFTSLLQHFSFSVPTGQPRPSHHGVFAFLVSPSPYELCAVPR

CCOc1cc(C)c(S(=O)(=O)N2CCCCC2)cc1C
inactive: Potency [1] | Potency [2] | Potency [3] | Potency [4]

COC(=O)c1ccc2nc(C3CCCCC3)c(Cc3ccccc3)n2c1
inactive: Potency [1] | Potency [2] | activity change, negative = inhibition [3] 6.26% [at 30.8 µM] | activation [4] 9.29% [at 30.8 µM]

CNc1snc(C)c1C(=O)OCC(=O)Nc1ccc(C)cc1F
inactive: Potency [1] | Potency [2] | Potency [3] | Potency [4]

C=CCSc1nc2ccccc2c(=O)n1Cc1ccccc1
inactive: Potency [1] | Potency [2] | activity change, negative = inhibition [3] 17.3% [at 30.8 µM] | activation [4] 7.4% [at 30.8 µM]

Cc1ccc2cccc(Oc3nnnn3-c3ccccc3)c2n1
inactive: Potency [1] | Potency [2] | Potency [3] | Potency [4]

O=C(/C=C/c1cccc(Cl)c1Cl)OCC(=O)N1CCOCC1
inactive: Potency [1] | Potency [2] | Potency [3] | Potency [4]

COc1ccc(-c2noc(CN(C(=O)c3c(-c4ccccc4Cl)noc3C)C(C)C)n2)cc1
inactive: Potency [1] | Potency [2] | Potency [3] | Potency [4]

COc1ccc(S(=O)(=O)N2CCCC2)c2ccccc12
inactive: Potency [1] | Potency [2] | activity change, negative = inhibition [3] -10.4% [at 30.8 µM] | activation [4] 9.58% [at 30.8 µM]

CC1CN(c2nc(-c3ccccc3)nc3ccccc23)CC(C)O1 (stereo not drawn)
inactive: Potency [1] | Potency [2] | activity change, negative = inhibition [3] 3.46% [at 30.8 µM] | activation [4] 21.3% [at 30.8 µM]

COc1ccc(-c2ccc(CCC(=O)O)n2-c2ccc(Cl)cc2C)cc1
inactive: Potency [1] | Potency [2] | Potency [3] | Potency [4]

CC(=O)O[C@H]1c2ccccc2-c2ccccc2[C@@H]1OC(C)=O
inactive: Potency [1] | Potency [2] | activity change, negative = inhibition [3] -14.6% [at 30.8 µM] | activation [4] 8.91% [at 30.8 µM]

O=C(O)c1cnn(-c2nc(-c3ccc(Cl)c(Cl)c3)cs2)c1C(F)(F)F
active: Potency [1] 75.7 µM
inactive: Potency [2] | Potency [3] | Potency [4]

COc1ccc2cc(S(=O)(=O)N3CCCC3)ccc2c1
inactive: Potency [1] | Potency [2] | activity change, negative = inhibition [3] -17.9% [at 30.8 µM] | activation [4] 13.3% [at 30.8 µM]

COC(=O)c1ccc2nc(-c3cccc(Br)c3)c(Cc3ccsc3)n2c1
inactive: Potency [1] | Potency [2] | activity change, negative = inhibition [3] -25% [at 30.8 µM] | activation [4] 17.8% [at 30.8 µM]

O=C(O)CCCN1C(=O)/C(=C/c2cn(-c3ccccc3)nc2-c2cccs2)SC1=S
inactive: Potency [1] | Potency [3]
active: Potency [2] 112 µM | Potency [4] 15.8 µM

CC1CN(c2nc3ccccc3cc2-c2ccccc2)CC(C)O1 (stereo not drawn)
inactive: Potency [1] | Potency [2] | Potency [3] | Potency [4]

CC(C)(C)C1CCc2c(sc(NC(=O)CCC(=O)O)c2C(=O)Nc2ccccc2C(F)(F)F)C1 (stereo not drawn)
active: Potency [1] 42.6 µM
inactive: Potency [5] | Potency [6]

O=C1/C(=C/C=C/c2ccccc2)Oc2c1ccc(O)c2CN1CCN(CCO)CC1
inactive: Potency [1] | activation [5] 17.5% [at 17.1 µM, percent relative to cAMP agonist control] | Potency [6] | activity change, negative = inhibition [3] 31.1% [at 30.8 µM]

CCN(CC)c1ccc2cc(C(N)=O)c(=N)oc2c1
inactive: Potency [1] | activation [5] 2.03% [at 17.1 µM, percent relative to cAMP agonist control] | Potency [6] | activity change, negative = inhibition [3] -1.22% [at 30.8 µM]

O=C(CSc1nc2ccccc2o1)NCc1ccc2c(c1)OCO2
inactive: Potency [1] | Potency [5]

CCOC(=O)N1CCc2c(sc3c2c(=O)n(-c2ccc(F)cc2)c(=O)n3CC(=O)c2ccc(Cl)cc2)C1
inactive: Potency [1] | Potency [5] | Potency [6] | Potency [3]

COc1cc2cc3c4c(cc(OC)c(OC)c4c2cc1OC)CCN3C
active: Potency [7] 0.0794 µM | Potency [10] 0.158 µM | Potency [11] 0.794 µM | Potency [12] 3.98 µM | Potency [14] 3.98 µM | Potency [15] 0.0501 µM
inactive: Potency [8] > 46 µM | Potency [9] > 46 µM | outcome [13] | outcome [16] | Potency [1] | Potency [2]

N=C1SC(c2ccccc2)C(=O)N1c1ncc(Cc2ccccc2Cl)s1 (stereo not drawn)
inactive: Potency [1] | Potency [5] | Potency [6]

COC(=O)C1=CC(C(=O)c2cccs2)=NN(c2ccc(OC)cc2)C1C(=O)OC (stereo not drawn)
inactive: Potency [1] | activation [5] 9.11% [at 17.1 µM, percent relative to cAMP agonist control] | Potency [6] | activity change, negative = inhibition [3] -26% [at 30.8 µM]

O=C1OC(c2ccccc2)(c2cc(Br)c(O)c(Br)c2)c2ccccc21 (stereo not drawn)
active: Potency [1] 84.9 µM
inactive: Potency [2] | Potency [4]

CN(C)c1ccc(C(=O)/C=C/c2ccc(Br)cc2)cc1
inactive: Potency [1] | Potency [6] | Potency [3]
active: Potency [5] 112 µM

COc1ccc(N2C(=O)[C@H]3CCC=C[C@H]3[C@@H]2c2ccccc2Br)cc1
inactive: Potency [1] | Potency [2] | Potency [4]

O=C(O)c1cc(Nc2cc(Cl)c3nonc3c2[N+](=O)[O-])ccc1O
inactive: Potency [17] | Potency [2] | Potency [4]
active: Potency [1] 9.53 µM

O=C(c1cccs1)N(Cc1cccnc1)c1nc2c(Cl)cccc2s1
inactive: Potency [1] | Potency [5] | Potency [6] | Potency [3]

— PubChem BioAssay (NCATS)
